# In PubChem BioAssay AID651610 (Broad Institute, 2012):
# In all, about 360,000 compounds went through this assay and about 3,900 (1.1%) were called active. This excerpt belongs to a sample that is enriched for actives. A number with no mark means an inactive call.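 Rule for the calls: active = mean replicate inhibition score of at least 50 and every replicate individually at or above 50; inconclusive = only one of the two criteria met; inactive = mean below 50 and not all replicates reaching 50.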
# Test: blockers of JRFL envelope-mediated fusion – HeLa-JRFL effector, CEM21 target cells, luciferase, primary screen (AID 651610);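 note: 0% = plate neutral controls and 100% = maraviroc near 300 nM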
# Settings: HeLa-JRFL Env/CEM21 cell fusion, stronger effect = higher value; at 16.7 µM unless noted
row,Structure (SMILES),inhibition
1,COCC(=O)Nc1ccc2c(c1)C(=O)N(C)[C@H]1CC[C@H](CC(=O)Nc3ccccc3)O[C@H]1CO2,12.1%
2,COc1ccc(Cl)cc1NC(=O)CN(C)C(=O)CNC(=O)C12CC3CC(CC(C3)C1)C2,-38.6% [at 12.3 µM]
3,Cc1cc(C)cc(NC(=S)NCCc2c[nH]c3ccccc23)c1,2.48% [at 12.3 µM]
4,COc1ccc(C2CC(c3cccs3)Nc3nnnn32)cc1 (centres undefined),15.5% [at 12.3 µM]
5,C[C@@H]1CN([C@@H](C)CO)C(=O)c2cc(NC(=O)Nc3cccc4ccccc34)ccc2O[C@@H]1CN(C)C(=O)Nc1cccc2ccccc12,7.37%
6,CCCCCCCCN1C(=O)[C@@H](CC(=O)NCc2ccc(C)o2)C[C@@]2(C(=O)OC)C1=C[C@H](C(C)(C)C)O[C@@H]2C,38% [at 12.3 µM]
7,CN(c1ccccc1)S(=O)(=O)c1ccc(C(=O)NCCc2ccccc2)cc1,-11.1% [at 12.3 µM]
8,COC(=O)[C@]12C[C@H](CC(=O)NCc3ccccc3)C(=O)N(CCC3=CCCCC3)C1=C[C@H](C(C)(C)C)O[C@@H]2C,67.5% [at 12.3 µM] (active)
9,CSCc1nnc(NC(=O)c2ccc(S(=O)(=O)N3CCCCC3C)cc2)o1 (centres undefined),-0.826% [at 12.3 µM]
10,C[C@H](O)C#Cc1ccc2c(c1)O[C@@H](CN(C)CC1CCCC1)[C@H](C)CN([C@@H](C)CO)S2(=O)=O,-37.3%
11,CCn1c(SCc2cc(=O)n3ccsc3n2)nc2ccccc21,9.35% [at 12.3 µM]
12,CN1CCN(CCCCOc2ccccc2-c2ccccc2)CC1,6.99% [at 12.3 µM]
13,COc1cccc(CNc2nc(NCc3ccccc3OC)nc3ccsc23)c1,72.3% [at 12.3 µM] (active)
14,COc1ccc(CNc2ncnc3ccccc23)cc1,77% [at 12.3 µM] (active)
15,CCCNC(=O)C[C@@H]1CC[C@H]2[C@H](COc3ccc(NC(=O)CCC)cc3C(=O)N2C)O1,-1.97%
16,O=C(CCS(=O)(=O)c1ccccc1)NC1CCCC1,11.3% [at 12.3 µM]
17,Cc1cc(C)c2cc(CN(Cc3nnnn3Cc3ccc(F)cc3)C3CCCC3)c(=O)[nH]c2c1,84.5% [at 12.3 µM] (active)
18,CO[C@@H]1CN(C)C(=O)c2cc(NC(C)=O)ccc2OC[C@H](C)N(C(=O)CC2CC2)C[C@@H]1C,-18.3%
19,C[C@H]1CN([C@@H](C)CO)C(=O)c2cc(-c3cccc(C(=O)N(C)C)c3)cnc2O[C@H]1CN(C)S(=O)(=O)c1ccccc1,-10.1%
20,C[C@@H]1CN([C@H](C)CO)C(=O)c2cc(NC(=O)Nc3ccccc3)ccc2O[C@@H](C)CCCCO[C@H]1CN(C)Cc1ccc(C(F)(F)F)cc1,5.92%
21,CCc1ccccc1NC(=O)CN(c1ccc(OC)cc1OC)S(=O)(=O)c1ccccc1[N+](=O)[O-],55.2% [at 12.3 µM] (active)
22,CC1(C)Cc2c(sc3nc(SCC(=O)NCc4ccccc4)n(-c4ccccc4)c(=O)c23)CS1,138% [at 12.3 µM] (active)

row,Structure (SMILES),inhibition
1,COc1ccccc1NC(=O)CSc1nnc(-c2ccoc2C)n1CCc1ccccc1,62.4% [at 12.3 µM] (active)
2,O=C(O)c1cc([N+](=O)[O-])c(Nc2cccc3ccccc23)c([N+](=O)[O-])c1,1.53% [at 12.3 µM]
3,CC(=O)c1ccc(S(=O)(=O)N2CCN(C(=O)/C=C/c3ccc4ccccc4n3)CC2)cc1,21.1% [at 12.3 µM]
4,COc1ccc2cc(-c3[nH]ncc3CNCCn3nc(C)cc3C)ccc2c1,-11.4% [at 12.3 µM]
5,COc1cccc(S(=O)(=O)N(C)C[C@@H]2Oc3ncc(-c4cccc(C(=O)N(C)C)c4)cc3C(=O)N([C@H](C)CO)C[C@H]2C)c1,3.38%
6,CCCC(=O)Nc1ccc2c(c1)OC[C@@H](C)N(CC1CCOCC1)C[C@H](C)[C@H](OC)CN(C)C2=O,-7.57%
7,O=C(NCc1ccco1)c1cc2sccc2n1Cc1ccc(F)cc1,20.8% [at 12.3 µM]
8,CN(C)c1ccnc(Nc2ccc(F)cc2)c1C#N,2.55% [at 12.3 µM]
9,CCOC(=O)C1=CC[C@@H](c2ccccc2)N(S(=O)(=O)c2ccc(C)cc2)[C@H]1c1ccc(CC)cc1,44.3% [at 12.3 µM]
10,C[C@H]1CN([C@@H](C)CO)C(=O)c2cccc(NS(=O)(=O)c3ccc(Cl)cc3)c2O[C@H]1CN(C)S(=O)(=O)c1ccc(Cl)cc1,-26.5%
11,O=C(NNC(=O)c1ccc(-c2ccccc2)cc1)Nc1ccccc1,17% [at 12.3 µM]
12,COC(C(=O)Nc1ccc(S(=O)(=O)Nc2ccc(C)c(C)c2)cc1)c1ccccc1 (centres undefined),-13.7% [at 12.3 µM]
13,CN(C)C(=O)C[C@H]1C[C@H]2c3cc(NC(=O)Nc4ccccc4F)ccc3O[C@H]2[C@@H](CO)O1,1.88%
14,C[C@@H]1CN([C@@H](C)CO)C(=O)Cc2cc(NC(=O)Nc3ccc4c(c3)OCO4)ccc2O[C@@H]1CN(C)C(=O)Nc1ccc2c(c1)OCO2,-15.9%
15,CCOC(=O)C1CCN(C(=O)COC(=O)C2CCN(S(=O)(=O)c3ccc4c(c3)OCCO4)CC2)CC1,29.3% [at 12.3 µM]
16,C[C@@H]1CN([C@@H](C)CO)C(=O)Cc2cc(NC(=O)C3CCCCC3)ccc2O[C@@H]1CN(C)Cc1ccncc1,6.59%
17,Fc1ccc(N2N=C(c3cccs3)CC2c2ccco2)c(F)c1 (centres undefined),55.9% [at 12.3 µM] (active)
18,CCc1ccc(OCC(=O)NCC(c2ccc(Cl)cc2)N2CCCCC2)cc1 (centres undefined),73.9% [at 12.3 µM] (active)
19,C=C1c2c(Cl)ccc(O)c2C(O)=C2C(=O)[C@]3(O)C(O)=C(C(N)=O)C(=O)[C@@H](N(C)C)[C@@H]3[C@@H](O)C12 (some centres undefined),9.73% [at 12.3 µM]
20,CO[C@H]1CN(C)C(=O)c2cc(NS(=O)(=O)c3ccccc3)ccc2OC[C@H](C)N(C)C[C@@H]1C,5.07%
21,Cc1ccc(O)c(-c2cc(C(=O)NCc3ccccc3)[nH]n2)c1,-126% [at 12.3 µM]
22,CSCCC(C(=O)NC(C)(C)C)n1c(-c2ccccc2)nc2ccccc21 (centres undefined),56.4% [at 12.3 µM] (active)
